The source made the active and inactive calls. No stated cut-off is given here; in the data, active means potency below about 10 µM; inactive means the rest.
Target: Lysosomal acid glucosylceramidase (Homo sapiens) (UniProt P04062)
Assay: Glucocerebrosidase-p2 (AID 348)
Conditions: purified GBA, blue fluorogenic substrate, 40 min
Summary of the method: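 Compounds titrated from 0.6 nM upwards against 0.2 nM enzyme in pH 5.9 citric acid/KH2PO4, taurocholate, tween-20; blue fluorogenic substrate 80 uM, 40 min room temperature, stopped and read Ex 365/Em 440 for AC50.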
Potency means the concentration at half of the fitted maximal effect.

Lysosomal acid glucosylceramidase (Homo sapiens), sequence (P04062 whole entry, looked up): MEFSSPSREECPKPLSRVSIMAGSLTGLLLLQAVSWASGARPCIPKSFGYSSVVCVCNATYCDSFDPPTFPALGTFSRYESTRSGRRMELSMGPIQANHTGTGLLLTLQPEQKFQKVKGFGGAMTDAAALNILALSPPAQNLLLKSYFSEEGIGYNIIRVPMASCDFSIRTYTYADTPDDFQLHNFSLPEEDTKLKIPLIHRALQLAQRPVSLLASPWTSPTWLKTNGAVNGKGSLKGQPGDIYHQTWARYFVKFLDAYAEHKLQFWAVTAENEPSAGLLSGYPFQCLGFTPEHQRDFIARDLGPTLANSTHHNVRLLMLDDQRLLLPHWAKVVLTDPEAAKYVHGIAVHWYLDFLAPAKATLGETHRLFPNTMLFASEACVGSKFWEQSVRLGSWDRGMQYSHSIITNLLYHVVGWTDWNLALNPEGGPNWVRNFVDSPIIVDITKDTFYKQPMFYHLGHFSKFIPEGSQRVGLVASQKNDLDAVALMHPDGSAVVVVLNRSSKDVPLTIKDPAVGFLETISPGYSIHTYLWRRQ

Potency, inactive:
Cc1nc2cnc(Oc3cccc(Cl)c3)nc2n(C2CC2)c1=O > 11.4 µM, CNc1ncncc1-c1ccccc1C(F)(F)F > 11.4 µM, CC(=O)NCCNc1nc(-c2ccc(C(=O)N(C)C)cc2)nc2ccccc12 > 11.4 µM, COc1ccc(CNc2ccnc(-c3ccc(C(=O)N(C)C)cc3)n2)c(OC)c1 > 11.4 µM, Clc1ccccc1-c1cc(NCCN2CCOCC2)ncn1 > 11.4 µM, COc1ccc(CNc2cc(-c3cccnc3)ncn2)c(OC)c1 > 11.4 µM, CCNc1ncc2nc(-c3ccc(OC)cc3)c(=O)n(CCC#N)c2n1 > 11.4 µM, FC(F)(F)c1ccccc1-c1cncnc1NCc1cccnc1 > 11.4 µM, COc1ncc2nc(-c3cn(C)c4ccccc34)c(=O)n(C)c2n1 > 11.4 µM, CN(C)C(=O)c1ccc(-c2cncnc2NCc2ccccc2)cc1 > 11.4 µM, COc1ccc(-n2c(=O)c(CCc3ccccc3)nc3cncnc32)cc1 > 11.4 µM, Cc1nc2cnc(N(C)C)nc2n(-c2ccccc2)c1=O > 11.4 µM, COc1ccccc1CNc1ncncc1-c1ccc(C(=O)N(C)C)cc1 > 11.4 µM, COc1ccc(CNc2ncncc2-c2ccccc2C(F)(F)F)c(OC)c1 > 11.4 µM, COCCn1c(=O)c(-c2cccc(C#N)c2)nc2cnc(N3CCOCC3)nc21 > 11.4 µM, CNc1ncncc1-c1ccccc1C > 11.4 µM, O=c1cnc2cnc(Oc3ccccc3)nc2n1C1CC1 > 11.4 µM, COCCn1c(=O)c(-c2cccc(C#N)c2)nc2cnc(Oc3ccc(OC)cc3)nc21 > 11.4 µM, O=c1c(-c2ccccc2)nc2cncnc2n1-c1ccccc1 > 11.4 µM, CN(C)C(=O)c1ccc(-c2nccc(N(C)Cc3ccco3)n2)cc1 > 11.4 µM, CS(=O)(=O)Nc1cccc(-c2cc(NCc3cccs3)ncn2)c1 > 11.4 µM, COc1ccc(-c2nc3cnc(OC)nc3n(C)c2=O)cc1 > 11.4 µM, c1ccc(CNc2ncncc2-c2cccnc2)cc1 > 11.4 µM, CN(C)c1ncc2nc(-c3cccs3)c(=O)n(-c3ccccc3)c2n1 > 11.4 µM, Cn1c(=O)c(-c2ccc(Cl)cc2)nc2cnc(OCc3ccccc3)nc21 > 11.4 µM, COc1cccc(Cn2c(=O)c(-c3ccc(Cl)cc3)nc3cnc(N4CCN(C)CC4)nc32)c1 > 11.4 µM, COc1cccc(Cn2c(=O)c(CCc3ccccc3)nc3cncnc32)c1 > 11.4 µM, Cn1c(=O)c(-c2ccccc2)nc2cnc(Nc3ccccc3)nc21 > 11.4 µM, COc1ncc2ncc(=O)n(C3CC3)c2n1 > 11.4 µM, Cc1cnc(CNc2cc(-c3ccccc3C(F)(F)F)ncn2)cn1 > 11.4 µM, CN(C)C(=O)c1ccc(-c2cncnc2NCc2cccnc2)cc1 > 11.4 µM, COc1ncc2nc(-c3ccc(F)cc3)c(=O)n(CCc3ccccc3)c2n1 > 11.4 µM, N#Cc1cccc(-c2nccc(-n3ccnc3)n2)c1 > 11.4 µM, O=c1c(-c2ccccc2)nc2cnc(Oc3cccc(Cl)c3)nc2n1C1CC1 > 11.4 µM, CNc1nc(-c2cccnc2)nc2ccccc12 > 11.4 µM, Cn1cc(-c2nc3cnc(Oc4ccccc4)nc3n(Cc3cccs3)c2=O)c2ccccc21 > 11.4 µM, COc1cccc(Cn2c(=O)c(-c3ccc(Cl)cc3)nc3cnc(OC)nc32)c1 > 11.4 µM
